Test results from PubChem BioAssay (NCATS).
Inconclusive results are not listed. Calls follow the shape of the dose curve; as a rule, active = well fitted curve in either direction with a large enough effect (not every such curve was filed as active); inconclusive = small, poorly fitted or top-dose-only effect, or another doubt; inactive = flat fitted curve, though single readings scatter.

Assay: NFAT Signaling Pathway (AID 444)
Details: Jurkat NFAT-bla M1, carbachol, beta-lactamase ratio, 5 h; at 7.69 µM (top of the series) unless noted
Description: NCGC Assay Overview: The nuclear factor of activated T cells (NFAT) family of transcription factors has been found primarily in most immune system cells and some other non-immune cells. NFAT plays the immunomodulatory role, primarily in T-cell activation and differentiation. NFAT target genes are also involved in the regulation of apoptosis and differentiation in non-immune cell types. The NFAT sequence was engineered to the upstream of the ?-lactamase reporter gene and transfected into Jurkat cells with co-transfection of muscarinic receptor1 [provided by Invitrogen Corp]. When an extracellular stimulus, such as carbachol, binds to the GPCR M1 receptor, it stimulates a signaling cascade that activates NFAT response element and ?-lactamase expression by phosphorylating the NFAT binding protein. This cell based ?-lactamase reporter gene assay can accurately monitor any changes occurring along the NFAT pathway, and can be used for screening small molecule inhibitor or activator upon activation by carbachol EC50 concentration. A small molecular library were screened in a titration series resulting in AC50s (can be either IC50s or EC50s).
NCGC Assay Protocol Summary: The cells were prepared in RPMI 1640 medium containing 0.1% dialyzed FBS and 25 mM HEPES at 1.6 x 10^6cell/ml. The assay was performed in 1536-well plate format as follows: 5 ul of cell preparation 23 nl of compounds 1ul of carbachol (final concentration 1 uM) Briefly centrifuge the plates and incubate at 37 °C for 5 hours 1 ul of CCF4 dye mixture Incubate the plates at RT for 1 hour Read the plate in EnVision plate reader (Ex= 405nm, and Em1=460nm and Em2=530nm). The %Activity was determined from the ratio of 460nm/530nm. Data normalization and AC50 calculations were accomplished using GeneData software.
% is scaled to controls: 0 for no effect and ±100 for the full control effect.

Activity change, negative = inhibition, inactive:
COCCn1c(=O)c(-c2ccccc2)nc2cnc(Oc3ccc(OC)cc3)nc21 0.481%, FC(F)(F)c1ccccc1-c1cc(NCCN2CCOCC2)ncn1 27.7%, Cn1cc(-c2nc3cnc(Oc4cccc(Cl)c4)nc3n(CCC#N)c2=O)c2ccccc21 21.5%, O=C(c1cccc(F)c1)N1CCC2(CCCN(c3ncccn3)C2)CC1 -6.9%, CC(C)NC(=O)N1CCCC2(CCN(C(=O)c3ccncc3)CC2)C1 8.27%, O=c1c(-c2ccccc2)nc2cnc(N3CCOCC3)nc2n1C1CC1 -1.33%, COCC(=O)N1CCC[C@@]2(CCN(C(=O)Nc3ccc(OC)cc3)C2)C1 11.4%, COc1ccc(NC(=O)N2CC[C@@]3(CCCN(C(=O)c4ccc(OC)cc4)C3)C2)cc1 10.5%, CC(=O)N1CCC2(CCN(Cc3ccncc3)CC2)CC1 -0.25%, Cc1cccc(CNc2ncnc3ccc(-c4cccc(C#N)c4)cc23)c1 -25.8%, COc1cccc(Nc2ncc3nc(-c4cn(C)c5ccccc45)c(=O)n(CCC#N)c3n2)c1 -5.99%, COc1ccc(Oc2ncc3nc(-c4cc(F)cc(F)c4)c(=O)n(CCC#N)c3n2)cc1 -14.9%, COc1ccc(Oc2ncc3nc(-c4ccccc4)c(=O)n(C4CC4)c3n2)cc1 5.68%, CNc1ccnc(-c2ccccc2C(F)(F)F)n1 5.43%, O=C(c1ccco1)N1CCC2(CC1)CN(Cc1cc(C(F)(F)F)cc(C(F)(F)F)c1)C2 15.6%, COc1ncc2nc(-c3cc(F)cc(F)c3)c(=O)n(C)c2n1 -1.78%, O=C(c1ccco1)N1CCC2(CC1)CCN(c1ncccn1)CC2 -8.3%, Cc1nc2cncnc2n(Cc2ccccc2)c1=O -2.35%, COc1cccc(Nc2ncc3nc(-c4ccccc4)c(=O)n(Cc4cccs4)c3n2)c1 -11.8%, O=C(Nc1ccccc1)N1CCCC2(CCN(C(=O)c3cc(C(F)(F)F)cc(C(F)(F)F)c3)CC2)C1 19.5%, CN(C)c1ncnc2ccc(-c3ccccc3C#N)cc12 20.3%, Cc1ccccc1-c1nccc(Nc2ccc(F)cc2)n1 -3.97%, Cn1cc(-c2nc3cncnc3n(Cc3ccc(F)cc3)c2=O)c2ccccc21 -18.4%, Cn1c(=O)c(-c2cccs2)nc2cncnc21 2.85%, c1cncc(CNc2nc(-c3ccoc3)nc3ccccc23)c1 -9.01%, Cn1c(=O)c(-c2cccs2)nc2cnc(N3CCOCC3)nc21 -9.83%, COC(=O)N1CCC[C@@]2(CCN(c3ccccn3)C2)C1 -1.97%, c1ccc(-c2ccc(N3CC4(CCNCC4)C3)cc2)cc1 4.74%, CNc1ncncc1-c1ccccc1OC 8.73%, CC(=O)N1CCC2(CCN(Cc3cc(C(F)(F)F)cc(C(F)(F)F)c3)CC2)CC1 -19.4%, Cn1cccc1C(=O)N1CCC2(CC1)CCN(c1ccc(-c3ccccc3)cc1)CC2 11.4%, CN(C)c1ncc2nc(-c3cccs3)c(=O)n(CCC#N)c2n1 -7.03%, c1nc(NC2CCNCC2)c2cc(-c3ccc4c(c3)OCO4)ccc2n1 15.7%, Cc1noc(C)c1C(=O)N1CCC2(CC1)CCN(c1cccc(-c3ccccc3)c1)CC2 -2.13%, CN1CCN(c2cc(-c3ccccc3C(F)(F)F)ncn2)CC1 -29.9%, c1cncc(-c2cncnc2-n2ccnc2)c1 -6.63%, CCNc1ncc2nc(C)c(=O)n(Cc3ccc(F)cc3)c2n1 -0.858%, CC(C)NC(=O)N1CC[C@@]2(CCCN(C(=O)c3csnn3)C2)C1 20.3%

Same assay, conditions: Jurkat NFAT-bla M1, carbachol, beta-lactamase ratio, 5 h; at 17.2 µM (top of the series)

Activity change, negative = inhibition, inactive:
Oc1ccc(/C=C\c2cc(O)cc(O)c2)cc1 -19.4%

Same assay, conditions: Jurkat NFAT-bla M1, carbachol, beta-lactamase ratio, 5 h; at 38 µM (top of the series)

Activity change, negative = inhibition, inactive:
Oc1ccc(/C=C\c2cc(O)cc(O)c2)cc1 -5.74%
